This passage reports z-score results from PubChem BioAssay AID1347423 (Functional Genomics Laboratory (NCATS/FGL), 2020).

Hit rate of the full screen: of about 52,000 sequences, about 210 (0.4%) were called active. This excerpt belongs to a sample that is enriched for actives. Unmarked numbers belong to inactive results.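 How the source made its calls: active means gene whose silencing raises cell survival under the drug, median off-target-corrected z-score across its silencing RNAs 2 or more; inactive means the rest.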

The assay in a line: Resistance to Poly (ADP-Ribose) Polymerase inhibitor: Gene Identification via Genome-wide siRNA Screen. To be noted: mouse BRCA2 R2336H ES cells, olaparib, CellTiter-Glo viability; active compounds read high. The method in brief: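 Genome-wide siRNA screen (3 siRNAs/gene, 20 nM) in mouse ES cells carrying hypomorphic BRCA2 R2336H; olaparib 500 nM added 48 h post-transfection, CellTiter-Glo viability 72 h later. Normalized to plate-median negative control; MAD z-scores, gene median, seed-adjusted.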
“GGCAAUUGUUUUUAGAGAGTT against 2610510J17Rik”: the z-score was 0.946.

On to GGUGGCACUCUUUCAGAUCTT against 6030446I19Rik, for which the z-score is 0.179.

As to GGCAAAUGGUCUUUAUGCATT against Zfp606, the z-score was -0.699.

Consider CCAUGGAGAAUCAUGACAGTT against Slfn1, for which the z-score is 0.281.

Turning to CCCAUACUAAAAUUGUUGATT against Adam29, the z-score is 2.32 (active).

With GGCAUUGUAGAGAUGACUCTT against 4732479N06Rik, the z-score is 1.16.

As to GGACGGACAUUUAUGACCCTT against Cpsf3, the z-score was -0.072.

For the sequence “CCAUAGCACUAAAUCAGAUTT against 4933421G18Rik”, the z-score is 0.387.

For GGCACAGAAAUUAUGUUCUTT against 1810012H11Rik, the z-score was -0.685.

With GCAUUCGGCUGAGAAGAUGTT against Foxb2, the z-score was -1.8.

With GCAUUAUGACUCUAAUAGCTT against Olfr60, the z-score was 0.536.

On to CCUUAUCCAAGAGUAGGGCTT against AY534250, for which the z-score is 1.03.

With GGUUCCAACAAUUGUAAAGTT against Chl1, the z-score was 2.35 (active).

Turning to CCAUUACACAAAGUUUUGCTT against Stard6, the z-score was 0.874.

Consider GGCCUUUCUGGAGAAGAUGTT against Stfa3, for which the z-score is -0.717.

For the sequence GCCCAAACUCAAGCAAGUCTT against Trpm3, the z-score was -2.79.

For the sequence GCUGUCCACUGCUUAAAUCTT against Isyna1, the z-score is 0.392.

With GCAUUUCUUUCUUGCCUUCTT against Olfr1276, the z-score is 0.613.

Take “GGCACCUAAAUUCUUGAAUTT against Hspb6”: the z-score is -0.361.

On to CGAAAAUCAAGGGAGCUCATT against Rnf19, for which the z-score was -0.128.

With GGCAAAAGUGGUUAUUGAATT against Itga6, the z-score is 3.02 (active).

GCGGAUUUAGUGGCUGGCUTT against Opn5: the z-score was -2.04.

For GGAACAUCAGGUGCAUGUGTT against Pkd1, the z-score is 1.9.

With GCAUGAUUUAGAUCGAGUATT against Uqcrfs1, the z-score is -1.17.

Consider GCCGACUGGUUAAAUACAUTT against Nme3, for which the z-score is -0.45.

In the case of GGGUAGACAGAAAGCCUUUTT against Olfr111, the z-score was -0.573.

As to GGCUGAAGCAGUCUGUUGCTT against Rpp14, the z-score was -0.655.

As for GGUCUCAAUCAGAGUUACATT against D430030K24Rik, the z-score is 1.08 (active).

Consider CCCUAAGUUCUCGUUUCUGTT against Cherp, for which the z-score was 1.57.

GGAUGUGGACUCAAAGAAATT against 1110001E17Rik: the z-score is 1.9 (active).

Turning to “GGUUUUAGAAGGGAAACAUTT against Ppp2r2c”, the z-score is -0.761.

Take GCCCGGUAAAGGUAUCCAUTT against Trp53bp1: the z-score was 1.78 (active).

Turning to “CCUGUUUACAAGGAAUUGATT against Itgb1”, the z-score was 0.411.

Turning to “GCUCAGACCAUAGUUUCUATT against A930002I21Rik”, the z-score is 1.53.

For GGCCAAAUUCUUCAGCAGATT against Rpl27a, the z-score is -2.82.

Turning to “GGAUAGUAACGGAAACUUGTT against Usp25”, the z-score was 2.49.

On to GGGUUUUGUGUAAAAGGUUTT against Olfr584, for which the z-score is 1.72 (active).

For the sequence GGAUGGUGACAUGAAAAUCTT against Ifng, the z-score was -0.37.

GGAAAUUCAGCAUGGAGCCTT against Vgll4: the z-score is -0.472.

Regarding “GGACCUAUUUCUCUGCUCCTT against E330026B02Rik”, the z-score is -0.251.

Take GGACCUAGAGGAAGUGAAATT against Apoa1: the z-score was 2.05 (active).

Turning to GCAUAUGGUCCACUAAAAATT against Kcnj4, the z-score is 0.316.

Turning to “CGUUGAUUUCCAAAGCUGUTT against Kcnc2”, the z-score was 0.168.

With “CGCUGAAAUAAAGACCAGATT against 2400010G15Rik”, the z-score was 1.99 (active).

For GGGAUACUGGUGCUUAACUTT against Abhd1, the z-score is 0.661.

Regarding “GGUCAAUUAUGAAGAGUUUTT against Calm3”, the z-score was 1.59.

Turning to GGACCAGCACCAUUUCCUATT against Tce4, the z-score was -0.603.

For the sequence “GGUCCCAGUGUCAUGUCUUTT against Cdipt”, the z-score was 0.00151.

As to GAUAUAAGGACUCUUUGAATT against 4732486J07Rik, the z-score is -0.212.

GCGCAUAUUUUAUCAACUCTT against Plcb3: the z-score is 1.31 (active).

“GGUACUCGGUUAUCAUGAATT against Olfr1403”: the z-score was 1.39.

Take GGAGGAAAGAAUGUGUAAATT against Birc3: the z-score was -0.544.

As to GCUAGAACAGCAAAAAAAATT against Scgb3a1, the z-score is 0.00969.

For the sequence GGGAGUUUAUUCAAAAGUGTT against Nrbp, the z-score was 0.522.

For GGCUCAUCAAAGGAAGAAATT against Araf1, the z-score was 1.44 (active).

As for “GGUAAUUUGUUUGUGGUGATT against Mtnr1b”, the z-score was -0.531.

In the case of CCUUAGUUAGAAAUGUUGATT against Xkh, the z-score was 0.357.

Take GGAGAUAAAGUCUUAUCACTT against 9130017N09Rik: the z-score was 0.803.

On to GGCAUUGUGAAGCUGAAACTT against Ptpn9, for which the z-score is 1.93 (active).

As to “GGGCUAUUAAAUGAUUUCATT against Pax1”, the z-score was -0.101.

GGAGAACUGUCAGAACGAGTT against Gpx2: the z-score was -2.7.

Regarding GGUAUCAAGUGCAGAAUGUTT against Slc37a1, the z-score is 1.99 (active).

Consider “GAUCACAGUCACGAUAUAATT against Prss19”, for which the z-score was -1.28.

GGAAGACCGUACUAUGUUUTT against Gtl2: the z-score was -2.38.

Consider GCAAGCAGAUCUGAUAUCATT against 2700050F09Rik, for which the z-score is 4.76 (active).

For GCAUCUUCGAGGUUUCAAATT against BC006583, the z-score is 2.47.

Turning to GACAAGACAAGUUUUGGUATT against Elmo1, the z-score is -0.497.
